Each structure is given as a SMILES string. Out of some 69,000 compounds screened, about 8,600 (12%) showed an effect of 50% or more. Shown is part of a subset that was picked to be rich in strong results.

The subject of this test is Plasmodium berghei. Briefly: Screen against P. berghei liver stage (PbLuc), transformed with Luciferase, at 10uM. Format: functional, HepG2. Particulars: tested at 10 uM.
With `C[C@H]1CN(C(=O)c2cccnc2)C[C@@]12CCN(CCN1CCCC1)C2=O`, the INHIBITION is 23.6%.
For the molecule `CC(NC(=O)Cn1cccn1)c1ccc2c(c1)OCCCO2` (stereo not given), the INHIBITION turned out to be 62.1%.
Then `CC(C)c1cc(N2CCC(NS(C)(=O)=O)C2)nc(C(C)C)n1` (stereo not given), with 49.6%; and `COc1ncccc1NC(=O)N(C1CC1)C(C)C(C)C` (stereo not given), with 31.3%; and `Cc1cc(C(=O)NCc2ccccc2CN(C)Cc2ccco2)on1`, with 77.2%.
As for `CCc1cc(=O)[nH]c(SCc2ccccn2)n1`, the INHIBITION amounted to -35.5%.
On to `Cc1ccc2c(c1)N(C(=O)c1cc[nH]c(=O)c1)CC(C)O2` (stereo not given), for which the INHIBITION was 19.3%.
In the case of `COc1cccc(CC(=O)N2CCCN(c3ccnc(C)c3)CC2)c1`, the INHIBITION worked out at -1.25%.
Regarding `CN1CC(C(=O)Nc2ccc(OCC(F)(F)C(F)F)nc2)CC1=O` (stereo not given), the INHIBITION is -14.6%.
Next, `CC(C)N1CCC(Cc2cncc(-c3cc(F)ccc3C(=O)O)n2)C1` (stereo not given): 35.2%; `Cc1nn(C)c(C)c1C1CCCN1CC(=O)NCc1ccccn1` (stereo not given): 26.5%; `Cc1cccc(Oc2nccnc2C2CCN(C(=O)C(C)(C)N)CC2)c1`: 47.1%.
As to `CCc1nnc2n1CCN(C(=O)c1cc3cc(C)ccc3[nH]1)C2`, the INHIBITION is listed as 10%.
For the molecule `O=C(c1cccnc1)N1CCn2cc(CN3CCCC3)nc2C1`, the INHIBITION is given as 31.1%.
As for `c1cc(CN2CCCC3(COCCN(Cc4c[nH]nn4)C3)C2)cs1` (stereo not given), the INHIBITION is reported as -4.88%.
As for `CC(C)C(C(=O)N1CCN(c2nccs2)CC1)n1cncn1` (stereo not given), the INHIBITION is 5.03%.
As to `CSCc1cc(C(=O)NC2(C#N)CCSC2)ccc1F` (stereo not given), the INHIBITION turned out to be -77.6%.
On to `COc1cccc(OCCNS(C)(=O)=O)c1`, for which the INHIBITION stood at -0.614%.
Take `O=C(c1ccncc1)N1CCC2(CC1)CC(Oc1cccnc1)CO2` (stereo not given): the INHIBITION is 35.8%.
Then `O=C(NCCN1CCCCCC1=O)Nc1cccnc1-n1cccn1`, with -15.4%.
In the case of `CCN(c1ccc(C(=O)N2CCC(C)CC2)cc1)S(=O)(=O)CC`, the INHIBITION was 22.9%.
Then `CC(C(=O)NCC(C)(C)c1ccc2c(c1)OCO2)n1ccnc1` (stereo not given), with 29.8%; and `O=C(C1CCC1)N1C[C@@H](c2ccsc2)[C@@H]2CN(C3CCCCC3)CC[C@@H]21`, with 32.3%.
As to `COC(=O)c1cccn1C1CCN(Cc2cnc3ccccn23)CC1`, the INHIBITION was found to be 66.8%.
Regarding `O=C(NCC1OCCc2cn(CC3CCOCC3)nc21)c1ccsc1` (stereo not given), the INHIBITION stood at 49.3%.
Then `Cc1nc(-c2ccccc2)sc1CSC(C)C(N)=O` (stereo not given), with -48.3%; and `CC(c1ccc(F)cc1)n1ccnc1-c1cc2n(n1)CCCNC2` (stereo not given), with 58.3%; and `Cc1csc(C2(NCc3csc(C4CC4)n3)CCCC2)n1`, with 24.2%.
Next, `COc1ccc(C[C@H]2CN(C(=O)c3ncccn3)CC[C@@H]2OC)cc1`: 27.2%.
`COc1ccc2c(c1)nc1n2[C@@H](CNCc2nccs2)COC1`: the INHIBITION was determined as 8.52%.
With `O=c1cc(N2CCCCC2)cnn1CCCn1cccn1`, the INHIBITION is -54%.
Regarding `Cc1ccc(NC2CCN(C(=O)c3nccc4ccccc34)CC2)nn1`, the INHIBITION is reported as -45.9%.
Then `C[C@]1(O)CN(Cc2ncccc2F)CC[C@@H]1Oc1cccc(F)c1`, with 50.1%.
For `Cc1ccc(-c2noc(CN3CCC(c4ccn[nH]4)CC3)n2)cc1`, the INHIBITION amounted to 12.8%.
For `CC(CS(C)(=O)=O)N(C(=O)c1ccc(Cl)s1)C1CC1` (stereo not given), the INHIBITION worked out at 52.1%.
On to `Cc1cccc(NC(=O)c2[nH]nc(C(C)C)c2Br)n1`, for which the INHIBITION came out at 65%.
As for `CS(=O)(=O)CCN1CCC(Nc2c(Cl)cccc2C#N)CC1`, the INHIBITION is 52.6%.
Next, `COc1ccc(-c2cc(CNc3ncnc4c3CCNCC4)no2)cc1`: 94.1%; `COc1ccc(-c2cc(C3CCNCC3)nc(C)n2)cc1`: -29.9%; `CS(=O)(=O)NC1CC2(CCN(CC3CC3)CC2)Oc2ccccc21` (stereo not given): 19.4%.
Then `Cc1cccc(OCCCNC(=O)NC(C)c2nncn2C)c1` (stereo not given), with 15.9%; and `CCN1C(=O)CCC12CCC(NC(=O)c1ccncc1F)CC2` (stereo not given), with 38.3%.
On to `Cn1cncc1-c1nnc([C@H]2CCN(Cc3ccc(CO)o3)C2)o1`, for which the INHIBITION is -18.2%.
As to `COCC(=O)N1CCCC(Cc2cnc(-c3c(C)n[nH]c3C)cn2)C1` (stereo not given), the INHIBITION is reported as -29.8%.
As for `O=C(NCC1CCCOC1)c1ccc(-c2ccccc2)[nH]c1=O` (stereo not given), the INHIBITION is on record as -29.1%.
On to `Cc1cc(-n2nc(C3CC3)nc2-c2csnn2)ccn1`, for which the INHIBITION is recorded as 19.5%.
Take `O=S(=O)(C1CC1)N1CCO[C@H]2[C@@H](Oc3ncccc3F)CC[C@@H]21`: the INHIBITION stood at -30%.
For `Cc1nc(CN2CCCC(NCc3ccc(Cl)s3)C2)no1` (stereo not given), the INHIBITION amounted to 26.5%.
Then `Cc1nn(C)c(N(C)C)c1CNCCCN(C(C)C)S(C)(=O)=O`, with 6.15%; and `COCCn1c2c(ccc1=O)CC(NC(=O)c1cscn1)CC2` (stereo not given), with 70.2%.
In the case of `CC(C)S(=O)(=O)C(C)C(=O)NCc1ccccc1COc1ccccc1` (stereo not given), the INHIBITION came to -4.12%.
With `Cc1nccn1CCCn1cncc1-c1ccc2c(c1)CCC(C)N2C` (stereo not given), the INHIBITION is listed as 87.7%.
Then `Cn1cc(CN2CCc3ccc(=O)n(Cc4ccncc4)c3CC2)cn1`, with 20.6%.
Regarding `Cc1noc([C@@]23CCO[C@@H]2CCN(C(=O)c2cc(C)c(C)s2)C3)n1`, the INHIBITION is listed as 57.1%.
With `CCSc1ncc(CN2C[C@@H]3CC[C@H]2CN(C2CCOCC2)C3)cn1`, the INHIBITION is given as 48.5%.

(Values after ChEMBL document CHEMBL4513216, “Probing the Open Global Health Chemical Diversity Library for Multistage-Active Starting Points for Next-Generation Antimalarials” (ACS Infect Dis, 2020).)
